Assay outcomes (PubChem)
MLL AF4-AF9 inh – inhibitors of AF4 peptide binding to AF9, primary screen, biochemical, AlphaScreen, biotin-AF4 peptide, FLAG-AF9, single point; Protein AF-9 (Homo sapiens), P42568; inhibition, % at 10 µM; actives 0.47% (n = 350,000);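 active means every replicate reaching a set inhibition limit, whatever the replicate mean, cut at about 25% in these data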;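 further: 0% = plate neutral control median and 100% = total signal loss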
PGC1a acetyl inh – inhibitors of PGC1a acetylation signal, primary screen, cell-based, U2OS, AlphaScreen, inhibitor mode; AlphaScreen anti-acetyl-lysine; with virally co-expressed GCN5 acetyltransferase; inhibition, % at 15.6 µM; actives 0.17% (n = 350,000);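 active means every replicate shows inhibition of at least 40%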;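 further: 0% = neutral control wells and 100% = positive control wells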
HIV Env fusion – inhibitors of HIV-1 Env-driven cell-cell fusion, primary screen, HeLa-JRFL effector, CEM21 target cells, luciferase | actives 1.1% (n = 360,000) | AID 651610, 2012 | inhibition, % at 12.3 µM;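 active means mean replicate inhibition score of at least 50 and every replicate individually at or above 50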;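 further: 0% = plate neutral controls and 100% = maraviroc near 300 nM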
INS-1E GSIS act – GLuc luminescence reporter in INS-1E cells, primary screen for activators of glucose-dependent secretion of insulin. INS-1E GLuc reporter insulin secretion, 2-3 h. actives 0.61% (n = 370,000). activation, % at 16.6 µM;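 active means lowest replicate activation of at least 40%, so every replicate reaches that level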;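 further: 0% = median of neutral control wells and 100% = median of IBMX positive control wells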
NSD2 inh – NSD2 histone methyltransferase inhibitors, primary screen, biochemical, AlphaScreen, single concentration, set 2; Histone-lysine N-methyltransferase NSD2 (Homo sapiens), O96028; NSD2 peptide methylation, 120 min; inhibition, % at 12.5 µM; actives 0.54% (n = 310,000); in the data active means inhibition above about 50%
Active calls of the source: *; [ ] = another dose, or the depositor's remark. An excerpt weighted towards active compounds, which were near 2.1% of everything screened.

What do the screens show for `Cc1ccc2c(c1)nnn2C1CCN(S(=O)(=O)c2ccc(C(=O)N3C(C)CCCC3C)cc2)CC1` (stereo not given)?
PGC1a acetyl inh: 1; HIV Env fusion: 67*

What do the screens show for `NC(N)=N/N=C/c1ccc(OCc2ccccc2Cl)cc1`?
MLL AF4-AF9 inh: 14; PGC1a acetyl inh: -7; INS-1E GSIS act: 51*; NSD2 inh: 16

Results for CCCNC(=O)N(C)C[C@H]1Oc2ncc(C#CCc3ccccc3)cc2C(=O)N([C@@H](C)CO)C[C@H]1C ?
MLL AF4-AF9 inh: 1; PGC1a acetyl inh: -2; HIV Env fusion: 5[16.7 µM]; INS-1E GSIS act: -7

Results for Cc1nc(SCC(=O)Nc2c(C)nn(C)c2C)c2cnn(-c3ccccc3)c2n1 ?
PGC1a acetyl inh: 7; HIV Env fusion: 64*; NSD2 inh: 1

How did Nc1cc(=O)[nH]c(SCCSc2ccc(F)cc2)n1 do in these assays?
MLL AF4-AF9 inh: inconclusive; PGC1a acetyl inh: 6; HIV Env fusion: 66*; INS-1E GSIS act: 5; NSD2 inh: -4

Results for O=C(Nc1cccc(CNCCc2c[nH]c3ccccc23)c1)c1ccccc1Cl ?
MLL AF4-AF9 inh: 35*; PGC1a acetyl inh: -20; HIV Env fusion: 40; INS-1E GSIS act: -15; NSD2 inh: 18

Results for CC(C)(C)N1C(=O)[C@H]2[C@@H](c3ccc(Br)cc3)N3C(=O)N(c4ccccc4)C(=O)[C@@]3(C)[C@H]2C1=O ?
MLL AF4-AF9 inh: 4; PGC1a acetyl inh: 2; HIV Env fusion: 104*; INS-1E GSIS act: -25

What do the screens show for `COc1ccc(S(=O)(=O)Nc2cc(C)ccc2OC)cc1C`?
PGC1a acetyl inh: -23; NSD2 inh: 0

Results for CC(=O)c1cccc(NC(=O)CCC(=O)Oc2ccc(C)cc2)c1 ?
MLL AF4-AF9 inh: -3; PGC1a acetyl inh: 7; HIV Env fusion: 6; INS-1E GSIS act: 222*; NSD2 inh: 3

What do the screens show for `Cc1ccc(C(=O)Nc2ccccc2-c2ccccc2)cc1S(=O)(=O)Nc1cccc(C)c1C`?
HIV Env fusion: 14; NSD2 inh: 0

What do the screens show for `O=C(COc1ccc2ccc(=O)oc2c1)NCCN1CCOCC1`?
MLL AF4-AF9 inh: 1; PGC1a acetyl inh: 9; HIV Env fusion: -5; INS-1E GSIS act: -12; NSD2 inh: 24

What do the screens show for `CCCSc1ccc2nc(-c3ccccc3)cn2c1`?
HIV Env fusion: -81; INS-1E GSIS act: -30; NSD2 inh: -1

What do the screens show for `COC(=O)c1c(C)[nH]c(C(=O)/C=C/c2ccc(C)cc2)c1C`?
PGC1a acetyl inh: 14; HIV Env fusion: 8; INS-1E GSIS act: -5; NSD2 inh: -2

Results for O=S(=O)(c1ccc(NCCOCCO)nc1)N1CCCCC1 ?
MLL AF4-AF9 inh: 1; HIV Env fusion: 0; INS-1E GSIS act: 10; NSD2 inh: 0

What do the screens show for `Cc1cc(C(=O)CSc2nnc(-c3ccc4c(c3)OCO4)o2)c(C)n1-c1ccc(F)cc1`?
MLL AF4-AF9 inh: 0; PGC1a acetyl inh: 10; HIV Env fusion: 7; INS-1E GSIS act: -4; NSD2 inh: 0

How did C[C@H]1CCCCO[C@H](CN(C)C(=O)NC2CCCCC2)[C@@H](C)CN([C@@H](C)CO)C(=O)c2cc(NC(=O)Nc3ccccc3)ccc2O1 do in these assays?
MLL AF4-AF9 inh: 1; PGC1a acetyl inh: 14; HIV Env fusion: 56*[16.7 µM]; INS-1E GSIS act: 2

What do the screens show for `O=C(NC(=S)Nc1ccc(NC(=O)c2cccs2)cc1)c1ccco1`?
PGC1a acetyl inh: -6; HIV Env fusion: -1; INS-1E GSIS act: -3; NSD2 inh: 1

How did COc1ccc(CNC(=O)CN(C)Cc2ccccc2F)cc1OC do in these assays?
MLL AF4-AF9 inh: -22; HIV Env fusion: 6; INS-1E GSIS act: 44; NSD2 inh: 0

How did COc1ccccc1NC(=O)CCc1c(C)nc2c(-c3ccc(F)cc3)c(C)nn2c1C do in these assays?
MLL AF4-AF9 inh: 8; PGC1a acetyl inh: 3; HIV Env fusion: inconclusive; INS-1E GSIS act: -34; NSD2 inh: -1

Results for CCN1C(=O)CSc2ccc(C(=O)NCCCN3CCOCC3)cc21 ?
MLL AF4-AF9 inh: 6; PGC1a acetyl inh: -10; INS-1E GSIS act: 14; NSD2 inh: 1

How did CCc1nnc(NC(=O)c2nc(S(=O)(=O)Cc3cccc(C)c3)ncc2Cl)s1 do in these assays?
MLL AF4-AF9 inh: -10; HIV Env fusion: 63*; INS-1E GSIS act: 1; NSD2 inh: 0

What do the screens show for `C=CCn1c(O)c(N=NC(=S)Nc2ccc(OC)cc2)c2ccccc21`?
PGC1a acetyl inh: 15; HIV Env fusion: 37*; INS-1E GSIS act: -10; NSD2 inh: 0

What do the screens show for `O=C(O)COc1ccc(/C=N/n2c(COc3ccccc3)nc3ccccc3c2=O)cc1`?
MLL AF4-AF9 inh: 3; HIV Env fusion: 3; INS-1E GSIS act: -6; NSD2 inh: -2

Results for CCn1cc(C(=O)NCCCN2CCCC(C)C2)c(=O)c2cc(S(=O)(=O)N3CCOCC3)ccc21 (stereo not given) ?
MLL AF4-AF9 inh: -8; HIV Env fusion: 4; INS-1E GSIS act: -4; NSD2 inh: 1

What do the screens show for `COC(=O)c1sccc1NC(=O)COc1ccc(C)cc1`?
MLL AF4-AF9 inh: -1; HIV Env fusion: -6; INS-1E GSIS act: -5; NSD2 inh: -3

How did COc1ccccc1N1CCN(C2CCCN(Cc3cc(F)cc(F)c3)C2)CC1 (stereo not given) do in these assays?
MLL AF4-AF9 inh: 5; PGC1a acetyl inh: 6; HIV Env fusion: 11; INS-1E GSIS act: -4; NSD2 inh: 5

Results for CC1(C)N=C(N)N=C(N)N1c1cccc(CC(=O)Nc2ccccc2)c1 ?
MLL AF4-AF9 inh: 2; HIV Env fusion: -9; NSD2 inh: -2

What do the screens show for `CCOC(=O)C1Nc2ccc(C(=O)O)cc2C2C=CCC12` (stereo not given)?
MLL AF4-AF9 inh: 1; PGC1a acetyl inh: 15; HIV Env fusion: -14; INS-1E GSIS act: 15; NSD2 inh: 100*

Results for COc1ccc2c3c([nH]c2c1)[C@@H](CO)N(Cc1ccccn1)CC31CCN(C(=O)CC2CC2)CC1 ?
MLL AF4-AF9 inh: -6; PGC1a acetyl inh: -3; INS-1E GSIS act: -8

Results for CCCCCCCCN1[C@@H](CC(C)=O)c2cc(C(F)(F)F)ccc2S1(=O)=O ?
PGC1a acetyl inh: 1; HIV Env fusion: 61*; INS-1E GSIS act: -41

How did COc1ccccc1N1CCN(Cc2ccc(OC)c(OC)c2OC)CC1 do in these assays?
PGC1a acetyl inh: -12; HIV Env fusion: -16; NSD2 inh: -1

Results for O=C1NC[C@@H](CCCCN2C[C@H](Cc3ccc(O)cc3)N(Cc3ccccc3)C(=O)C2=O)N(CCc2ccc(O)cc2)C1=O ?
MLL AF4-AF9 inh: 0; HIV Env fusion: 57*; INS-1E GSIS act: 4

What do the screens show for `CCOC(=O)c1ccc(NC(=S)Nc2cccc(N)n2)cc1`?
MLL AF4-AF9 inh: 1; PGC1a acetyl inh: -4; HIV Env fusion: -44; INS-1E GSIS act: -10; NSD2 inh: 0

Results for CCCCCCCCN1C(=O)[C@H](CC(=O)NCc2cccc3ccccc23)C[C@@]2(C(=O)OCC)CCCC=C12 ?
MLL AF4-AF9 inh: -2; HIV Env fusion: 76*
